Our source for the growth values is PubChem BioAssay (NCI).

Molecules are shown by their SMILES. Compounds without any hit were thinned out: in the full panel of roughly 83,000, 20% have a hit.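 How to read the values: 0–100, growth inhibition (40 = 60% inhibited); 0, no net growth; -100 to 0, cell death (-40 = 40% of starting cells died; -100 = all dead).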 Values without a mark were called inactive. Activity calls are given as the source filed them. How the source made its calls: active means growth percent below 10; inactive means the rest.

This experiment concerns LOX IMVI melanoma. Put plainly: NCI-60 one-dose screen, 48 h (100 = growth as untreated, 0 = no growth, -100 = all killed). The conditions noted are these: 10 µM.
In the case of `COc1ccc(/C=C2\CCCC3=C2NC(N)=NC3c2ccc(OC)cc2)cc1` (stereo not drawn), the growth is 73.6%. Next, `CN(C)CCCOc1cccc(NC2=C(Cl)C(=O)C(Nc3cccc(OCCCN(C)C)c3)=C(Cl)C2=O)c1`: -82.6% (active); `N#CC1=C(N)Oc2cc(N)ccc2C1c1cccnc1` (stereo not drawn): 95.1%; `COc1cc(/C=C/c2cc(/C=C/c3ccc(O)c(OC)c3)n(C(=O)Nc3ccc(C)cc3)n2)ccc1O`: 1.89% (active).

Take `Cc1ccc(-n2nnnc2N)c(C)c1`: the growth is 93.8%. The value for `CCCCN(CCCC)C(=O)[C@H](CC)[C@@H]1CC[C@@H](C)[C@@H]([C@H](C)[C@@H](O)[C@@H](C)C(=O)[C@H](CC)C2O[C@]3(C=C[C@@H](O)[C@]4(CC[C@@](C)([C@H]5CC[C@](O)(CC)[C@H](C)O5)O4)O3)[C@H](C)C[C@@H]2C)O1` (stereo partly drawn) was 2.12% (active); that for `COc1ccc2c(c1)C(=O)/C(=C/c1ccc([N+](=O)[O-])o1)O2` was -77.4% (active). Next, `Cc1ccc(S(=O)(=O)N(C)CCCCCC(=O)O)cc1`: 95.4%.

For the compound `NC1=NC(c2ccc(Cl)cc2)C2=C(N1)/C(=C/c1ccc(Cl)cc1)CCC2` (stereo not drawn), the growth is -69.6% (active).

Regarding `S=C(NCc1ccccc1)NCc1ccccc1`, the growth is 95.6%.

As for `COc1cc2cc(Oc3ccc(NC(=O)c4ccccc4)cc3)c(C)nc2cc1OC`, the growth is 86.5%.

For the compound `Cc1c(Cl)cccc1NC(=O)CN1CCOCC1`, the growth is 97.4%. Take `C=CCN(CC=C)C(=O)[C@H](CC)[C@@H]1CC[C@@H](C)[C@@H]([C@H](C)[C@@H](O)[C@@H](C)C(=O)[C@H](CC)C2O[C@]3(C=CC(=O)[C@]4(CC[C@@](C)([C@H]5CC[C@](O)(CC)[C@H](C)O5)O4)O3)[C@H](C)C[C@@H]2C)O1` (stereo partly drawn): the growth was 36.9%.
